# TDP1 cell CPT = growth inhibition of DT40 Tdp1-/-;hTDP1 cells with camptothecin (screen for TDP1 inhibitors) | Potency, µM (doses to about 46.2 µM), hits mostly inhibitors | hit rate 12% among 420,000 | chicken DT40 Tdp1-/-;hTDP1 cells + 20 nM CPT, ATP luminescence, 48 h | AID 686979; further: nearly all actives have a fitted effect of over 55% in size
#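 Chicken DT40 Tdp1-/- cells complemented with human TDP1, 400 cells/well, exposed to compounds plus 20 nM camptothecin for at least 48 h at 37 C; viability read as ATP content by CellTiter-Glo luminescence.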
# HT1080 IDH1KD tx = HT-1080 IDH1 knockdown cell toxicity (counter line); HT-1080 IDH1 knockdown viability, ATP luminescence, 48 h; Potency, µM (top dose mostly 46.1 µM), actives largely listed as cytotoxic; hit rate 2% among 360,000; AID 686971
#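 IDH1KD HT-1080 cells, 750/well, RPMI + 5% FBS; compound pinned after 2 h settling; 48 h, 37 °C; CellTiter-Glo luminescence; % activity normalised to DMSO and no-cell wells; curves fitted, classed by r2 and efficacy.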
# ELG1 DNA repair = inhibitors of ELG1-dependent DNA repair in HEK293T cells | Potency, µM (doses to about 46.1 µM), hits mostly inhibitors | hit rate 2.3% among 330,000 | AID 504467 | HEK293T ELG1-luciferase reporter, luminescence, 16 h; DNA damage induced by 5-fluorouridine; further: nearly all actives have a fitted effect of over 55% in size
#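 DMSO vehicle served as the neutral condition. Each well held 2,000 cells given 5-fluorouridine plus compound; after 16 hr at 37 °C/5% CO2, ONE-Glo was added and luciferase measured 30 min later.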
# IL1B secr inh = blocks inflammasome-driven IL-1 beta release; THP-1 LPS/ATP IL-1B secretion, AlphaLISA, 16 h; active compounds read low; activity change, % at 57.5 µM; hit rate 4.7% among 360,000; AID 743279; in the data active means activity change below about -50%; inconclusive means mostly about -30% to -49%
#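 THP-1 cells pretreated 1 hr with compounds (up to 57.5 uM final), then stimulated with LPS (250 ng/mL final) plus ATP (1.25 mM final); secreted IL-1B measured by AlphaLISA after 16 hr, decreased signal indicating inhibition.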
# DT40 TDP1 no CPT = qHTS for Inhibitors of human tyrosyl-DNA phosphodiesterase 1 (TDP1): qHTS in cells in absence of CPT; DT40 Tdp1-/- hTDP1 cells, no CPT, ATP luminescence, 48 h; Potency, µM (highest dose often 46.2 µM), hits mostly inhibitors; hit rate 15% among 420,000; further: nearly all actives have a fitted effect of over 55% in size
#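 Camptothecin absent (DMSO only). Human TDP1-complemented DT40 knockout cells, 400 cells/well, 37 °C for minimum 48 hr; ATP measured via CellTiter-Glo, 30 min dark incubation, luminescence.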
# HT1080NT lethal = kills 2HG-producing HT-1080-NT fibrosarcoma cells; Potency, µM (top dose mostly 46.1 µM), hits mostly cytotoxic; hit rate 1.6% among 360,000; HT-1080-NT fibrosarcoma viability, CellTiter-Glo ATP luminescence, 48 h;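 further: NT is the 2HG producing partner of a matched IDH1 knockdown line; nearly all actives have a fitted effect of over 55% in size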
#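 A 48-hour cytotoxicity screen used HT-1080-NT cells plated 2 hours before compound delivery. ATP-based CellTiter-Glo luminescence measured viability, normalized to DMSO and no-cell controls.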
# Numbers stand for hits; n = inactive; u = inconclusive; x = no result shown. This is a sample that favours compounds with a hit; in the whole collection about 19% have one here. Unless noted, the call rests on the fitted dose curve; in most records, active means well fitted curve in the direction sought with a large enough effect; inconclusive means small, poorly fitted or top-dose-only effect, or another doubt; inactive means no such curve, though single readings can be large; an effect the other way counts as inactive or inconclusive.
SMILES,TDP1 cell CPT,HT1080 IDH1KD tx,ELG1 DNA repair,IL1B secr inh,DT40 TDP1 no CPT,HT1080NT lethal
Cc1ccc(N=Cc2ccc[nH]2)c(O)c1,20.6µM,n,u,n,u,n
CCn1c(C)nc2cc(C(=O)N/N=C(\C)c3ccccc3O)ccc21,3.7µM,n,u,n,2.9µM,n
CN(CC(=O)NCc1ccccn1)S(=O)(=O)c1ccc(Br)cc1,n,n,n,n,n,n
CCOC(=O)/C=C(\C)Sc1cc(=O)oc2ccccc12,23.1µM,16.4µM,n,-52.5,20.6µM,14.6µM
CCCN(CC(=O)Nc1ccccc1C)C(=O)CCCc1c[nH]c2ccccc12,n,n,n,n,u,n
O=C(NCc1cccnc1)c1cn(-c2ccccc2)nc1-c1ccccc1,n,n,n,n,n,n
CCCc1nc2ccccc2c(=O)n1-c1ccc(C(=O)OCC)cc1,u,n,u,n,u,n
CCN1C(=O)c2ccccc2Sc2ccc(C(=O)NCCCN3CCCCC3)cc21,n,u,n,u,n,u
COc1ccc(NC(=O)Cn2cnc3c(nc4n3CCCCC4)c2=O)c(OC)c1,n,x,x,x,n,x
CC(C)C(=O)Nc1cccc(C(=O)Nc2nnc(CC(C)(C)C)s2)c1,n,x,x,x,u,x
COc1cccc(-c2noc(C3CCCN(C(=O)c4ccc(F)cc4F)C3)n2)c1 (configuration not stated),n,n,n,n,n,n
COC(=O)c1cc2oc3ccccc3c2n1Cc1c(C)cc(C)cc1C,n,x,x,x,n,x
CCc1ccc(S(=O)(=O)Nc2ccc3c(c2)n(C)c(=O)c(=O)n3C)cc1,u,x,x,x,15µM,x
C/C(=C\c1ccccc1F)C(=O)c1c(C)cc(C)[nH]c1=O,n,n,n,-68,n,n
CCn1c(=O)c(C(=O)Nc2ccccc2C)c(O)c2ccccc21,u,n,n,n,23.1µM,n
CC(=O)Nc1cccc(C(=O)OCC(=O)Nc2c(C)nn(-c3ccccc3)c2C)c1,n,n,n,n,n,n
OCC#Cc1ncc(C(F)(F)F)cc1Cl,5.2µM,u,n,n,7.3µM,21µM
CCN(C(=O)c1cc2c(s1)-c1ccccc1OC2)c1cccc(C(F)(F)F)c1,18.4µM,x,x,x,18.4µM,x
COCCCNC(=O)c1sc2ncccc2c1-n1cccc1,n,x,x,x,n,x
NC1=NC[C@H](Cc2ccccc2)N1CCc1cccc(F)c1,13µM,n,n,n,12µM,n
Cc1nc2c(Br)cc(Br)cc2c(=O)n1-c1ccccc1NC1OCC(O)C(O)C1O (configuration not stated),7.31µM,n,x,n,8.2µM,n
COC(=O)[C@]12CCCCC=C1N(Cc1ccco1)C(=O)[C@H](CC(=O)NCc1ccccc1)C2,n,n,x,n,n,n
CCN(C(=O)C1CSC2(C)CCC(=O)N12)c1nc2c(C)cccc2s1 (configuration not stated),u,n,n,n,n,n
COc1cccc(-c2nnc(Nc3nc4c(F)cccc4s3)o2)c1,20.6µM,6.31µM,u,n,23.1µM,7.94µM
CCOC(=O)c1c(NC(=O)c2nn(CC)cc2Br)sc(C)c1C,16µM,n,u,n,u,n
SMILES,TDP1 cell CPT,HT1080 IDH1KD tx,ELG1 DNA repair,IL1B secr inh,DT40 TDP1 no CPT,HT1080NT lethal
Cc1ccc(C(=O)CCc2ccc(N)cc2)cc1,n,n,u,u,n,n
O=C(c1cn[nH]c1)N1CCc2c([nH]c3ccccc23)C1c1c(F)cccc1Cl (configuration not stated),u,n,n,-52.5,u,u
Cc1nn(CCO)c(N)c1C1(O)C(=O)Nc2c(Cl)cc(Cl)cc21 (configuration not stated),4.1µM,n,n,n,3.3µM,n
O=C(NCc1cccs1)C1Cc2c(-c3ccccc3Oc3ccccc3)ccnc2O1 (configuration not stated),u,u,x,n,u,n
CCNc1ncc2nc(-c3ccc(F)cc3)c(=O)n(C[C@H]3CCCO3)c2n1,n,x,x,x,n,x
COc1ccc(N=C2NC(=O)/C(=C/C=C/c3ccccc3)S2)cc1,n,n,n,n,u,n
CCn1cc(/C=C(\NC(=O)c2cc(OC)c(OC)c(OC)c2)C(=O)NCCCn2ccnc2)c2ccccc21,n,x,x,x,u,x
CCOc1ccccc1NC(=O)C1=C(C)Nc2ncnn2C1c1ccc(C)o1 (configuration not stated),n,x,x,x,n,x
COc1ccc(-n2c(=O)c3c4c(sc3n(CC(=O)Nc3cc(C)[nH]n3)c2=O)CCCC4)c(OC)c1,n,u,n,n,n,u
CN(Cc1ccco1)c1ncnc2ccc(-c3cccnc3)cc12,15µM,x,x,x,18µM,x
Cc1ccc(C(=O)NCCSCc2ccc(Cl)cc2Cl)cc1[N+](=O)[O-],n,n,u,-58,u,n
COc1ccc(Cl)cc1NC(=O)Cn1c(=O)n(CCCC(=O)NCCc2ccc(OC)c(OC)c2)c(=O)c2ccccc21,15µM,x,x,x,8.2µM,x
CCc1ccccc1NC(=O)CSc1nc2ncccc2o1,n,x,x,x,n,x
Cn1cc(CC(=O)NCc2ccc(F)cc2)c2ccccc21,n,n,n,n,n,n
O=C(CCC(=O)c1ccccc1)Nc1ccc(F)c(Cl)c1,n,x,x,x,n,x
Cc1cc(OCCCn2c(CCNC(=O)C3CCCCC3)nc3ccccc32)ccc1Cl,6.5µM,x,x,x,7.3µM,x
O=C(Nc1ccc2c(c1)N(C1CCCC1)C(=O)c1ccccc1S2)c1cccc(F)c1,u,x,x,x,18µM,x
CCOc1cc(Br)c(C(=O)O)cc1OCC,n,n,n,n,n,n
CCc1ccc(NC(=O)c2cc(S(=O)(=O)NC3CCCC3)ccc2F)cc1,13µM,x,x,x,16.4µM,x
CC(=O)O[C@]1(C(C)=O)CCC2C3C=C(C)C4=CC(=O)CC[C@]4(C)C3CC[C@@]21C (some centres not stated),23.1µM,n,u,u,16.4µM,n

# Screening data from PubChem.
